About 79,000 compounds went through this panel and 15% of them were active in at least one assay; those are over-represented in the sample as a whole. Values without a mark were called inactive. No stated cut-off is given here; in the data, active means growth inhibition above about 70%; inactive means the rest.

This assay can be described thus: NCI Yeast Anticancer Drug Screen. Data for the cln2 rad14 strain (AID 165).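 Further: 0% = growth equal to vehicle treated cultures.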 To be noted: S. cerevisiae cln2 rad14 strain, at 50.0 µM, hits give high values. Put shortly: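 Test compounds were added to cln2 rad14 yeast cultures; inhibition of growth was then determined by comparison with vehicle treatment.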
As for `CN1CCN(c2c3c(nc4ccccc24)CCCC3)CC1`, the growth inhibition is -40.2%. With `CNC(=O)Nc1ccnc(=O)[nH]1` the figure was -28.3%; with `O=c1ccc(=O)n(-c2ccc(Cl)cc2)[nH]1`, 23.4%.

For the compound `O=C(c1cccnc1)c1cc(-c2ccccn2)c(=O)n2ccccc12`, the growth inhibition is -1.05%.

Consider `CCOC(=O)CC1(C)c2nc(NC(C)=O)sc2Cc2sc(NC(C)=O)nc21`, for which the growth inhibition was -26.6%. With `O=C1CCCCC1COCC1CCCCC1=O` (centres undefined) the figure was -17.6%. With `COc1cc(C2C3=C(COC3=O)OC(C)(C)Oc3cc4c(cc32)OCO4)cc(OC)c1O` (centres undefined) the figure was -28.7%; with `[Co].[O-]c1cccnc1C=Nc1ccccc1.[OH3+]`, 30.9%; with `COCC/C=C/CCl`, -8.95%. For `Cc1cc(C(N)=O)c(C(N)=O)c(Cl)n1`, the growth inhibition is -0.2%.

With `O=C1CCSSCCC(=O)Nc2ccccc2N1`, the growth inhibition was -9.55%. As for `Cc1c(N=Nc2cccc(Cl)c2Cl)c(-c2ccccc2)nn1C(=S)S`, the growth inhibition is 35.6%. With `CCC(C(O)c1ccccc1)[N+](=O)[O-]` (centres undefined) the figure was -8.75%; with `CCCCN(CCCC)S(=O)(=O)N1CCOCC1`, 9.1%. The same measure for `N#Cc1nc(CCC(C(=O)O)N2C(=O)c3ccccc3C2=O)oc1N` (centres undefined): -0.55%; for `CS(=O)(=O)OCCC(O)COS(C)(=O)=O` (centres undefined): -55%; for `CCOC(=O)/C(C#N)=C/NCC1CC1`: 10.6%.

Consider `CCC[n+]1cccc(C#N)c1`, for which the growth inhibition is -24.9%. On to `COC1=C(NCC(C)C)C(=O)C(OC)=C(NCC(C)C)C1=O`, for which the growth inhibition is -57.7%.
